Measurements reported in PubChem BioAssay (Tox21).
Results filed as inconclusive are left out. Entries that show only a call come without a potency. The source made the active and inactive calls. The call rests on the fitted dose curve; in most records, active means well fitted cell-killing curve with a large enough effect in the repeat runs; inconclusive means weak or mixed curves, or effect the other way; inactive means no such curve, though single readings can be large or run the other way.

Test: qHTS assay to identify small molecule antagonists of the retinoid-related orphan receptor gamma (ROR-gamma) signaling pathway - cell viability counter screen (AID 1159520); further: nearly all actives have a fitted effect of over 50% in size
Conditions: Tet-on RORgamma CHO cells viability, ATP luminescence, 16 h; series mostly up to 92.4 µM
From the text: U.S. Tox21 Program National Center for Advancing Translational Sciences [NCATS] NIH Chemical Genomics Center [NCGC] U.S. Environmental Protection Agency [EPA] National Institutes of Environmental Health Sciences [NIEHS] National Toxicology Program [NTP] U.S. Food and Drug Administration [FDA] Tox21 Assay Overview: Nuclear steroid hormone receptors are involved in many biological processes including inflammatory responses, cell proliferation, and apoptosis. Environmental factors or compounds disrupting these nuclear receptor pathways and gene expression may promote susceptibility to immunotoxicants and autoimmune diseases. One important group of these expression factors are the retinoid-related orphan receptors. To assess compounds that may interfere with the retinoid-related orphan receptor gamma (ROR-gamma) transcription factor, a cell-based luciferase assay was used. The CHO cell-based assay utilizes a TET-inducible ROR expression factor and ROR response element-LUC reporter gene. Reporter gene activity was induced using Doxycycline Hyclate and measured after 16 hr incubation. Tet-on ROR gamma CHO cells were used to screen against the Tox21 10K compound library for cytotoxicity by measuring the viability of the cells based on the quantitation of the ATP.
Tox21 Assay Protocol Summary: Tet-on ROR gamma CHO cells were dispensed at 1,000 cells in 4 uL of culture medium per well into white wall/solid bottom 1536-well plates using a Multidrop Combi (Thermo Scientific, Waltham, MA) dispenser. Following incubation at 37 C and 5% CO2 for 4 hr, 23 nL of compounds dissolved in DMSO, positive controls or DMSO only were transferred by a Pintool station (Kalypsys, San Diego, CA) and after 2 hr incubation at 37 C, one ul of 1 uM (final concentration) of Doxycycline Hyclate was added to all the wells by using a Flying Reagent Dispenser (FRD) (Aurora Discovery, San Diego, CA). After 16 hr incubation at 37 C and 5% CO2, 5 uL of CellTiter-Glo reagent (Promega Corporation, Madison, WI) was added to each assay plate using FRD. After 30 min incubation at room temperature, luminescence was quantified on a ViewLux plate reader (Perkin Elmer, Waltham, MA).
Potency means the concentration at half of the fitted maximal effect.

SMILES | Potency
C[N+](C)(C)CCCl | inactive
CC(Cl)Cl | inactive
CCOC(=O)[C@]1(c2ccccc2)Oc2ccccc2[C@@H]1N | inactive
Clc1ccc(C(OCCN2CCCCC2)c2ccccc2)cc1 (stereo not given) | inactive
Cc1ccc2ccccc2c1 | inactive
O=C(O)c1ccccc1C(=O)Nc1cccc2ccccc12 | inactive
CC(C)(C)C(O)C(Oc1ccc(Cl)cc1)n1cncn1 (stereo not given) | inactive
CCC(COC(=O)c1cc(OC)c(OC)c(OC)c1)(c1ccccc1)N(C)C (stereo not given) | inactive
C=CCN1CC[C@]23c4c5ccc(O)c4O[C@H]2C(=O)CC[C@@]3(O)[C@H]1C5 | inactive
O=C(O)COc1ccc(Cl)cc1 | inactive
Nc1nc(=S)[nH][nH]1 | inactive
OC(c1ccc(Cl)cc1)(c1ccc(Cl)cc1)c1cccnc1 | inactive
O=[N+]([O-])c1ccc(F)c([N+](=O)[O-])c1 | 38.9 µM (active)
CCN(C)N=O | inactive
COCC(C)N(C(=O)CCl)c1c(C)csc1C (stereo not given) | inactive
C[C@@H]1CC[C@H]2[C@@H](C)C(=O)O[C@@H]3O[C@@]4(C)CC[C@@H]1[C@]32OO4 | inactive
COC1=CC(=O)O[C@@H](CCc2ccccc2)C1 | inactive
C=CCOC(C)=O | inactive
N#C/C(N)=C(/N)C#N | inactive
O=C1C(Cl)C(CCl)CN1c1cccc(C(F)(F)F)c1 (stereo not given) | inactive

SMILES | Potency
ClCc1cccc(Cl)c1 | inactive
O=C(C(Cl)(Cl)Cl)C(Cl)(Cl)Cl | inactive
CCCN(CC1CC1)c1c([N+](=O)[O-])cc(C(F)(F)F)cc1[N+](=O)[O-] | inactive
CN1C[C@H](CNC(=O)OCc2ccccc2)C[C@@H]2c3cccc4c3c(cn4C)C[C@H]21 | inactive
COC(=O)C(Cl)C(=O)OC | inactive
CCCCN=C=O | inactive
NC(=O)C(Cl)(Cl)Cl | inactive
CCOS(C)(=O)=O | inactive
CCO[C@H]1O[C@@H]2OC3(C)CC[C@H]4[C@H](C)CC[C@@H]([C@H]1C)[C@@]24OO3 | inactive
O=C(CCl)c1ccc(Cl)cc1Cl | 11.9 µM (active)
COC(C)(C)CCC[C@H](C)C/C=C/C(C)=C/C(=O)OC(C)C | inactive
O=[N+]([O-])C(Br)(CO)CO | 43.3 µM (active)
O=C1C(=O)c2cccc3cccc1c23 | inactive
C[C@H]1CNCCc2ccc(Cl)cc21 | inactive
CCOc1nc(F)cc2nc(S(=O)(=O)Nc3c(Cl)cccc3Cl)nn12 | inactive
CCCCC(CC)COP(=O)(Oc1ccccc1)Oc1ccccc1 (stereo not given) | inactive
CCCC(=O)Cl | inactive
CNP(=O)(OC)Oc1ccc(C(C)(C)C)cc1Cl (stereo not given) | inactive
COc1nn(C(=O)NS(=O)(=O)c2ccccc2OC(F)(F)F)c(=O)n1C | inactive
CC(C)O.CC(C)O.OCCN(CCO)CCO.OCCN(CCO)CCO.[Ti] | inactive
